Assay in all cases: NCI-60 one-dose screen, 48 h (100 = growth as untreated, 0 = no growth, -100 = all killed)
Conditions in all cases: 10 µM unless noted

For assay [1], the system named is T-47D breast.
The test system of assay [2] is BT-549 breast.
Assay [3] has as its system MDA-MB-435 melanoma.
Assay [4] concerns SW-620 colon.
Assay [5] concerns MCF7 breast.
Assay [6] concerns HCT-116 colon.
The test system of assay [7] is HCC-2998 colon.
For assay [8], the system named is KM12 colon.

Compounds without any hit were thinned out: in the full panel of roughly 83,000, 20% have a hit.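 Results are percent growth after 48 hours of single-concentration exposure. 100 means growth as in untreated cells, lower positive values show inhibition; negative values down to -100 show cell death.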 Values without a mark were called inactive. The source made the active and inactive calls. Rule for the calls: active = growth percent below 10; inactive = the rest.

Turning to `Cc1ccc(NC(=S)/N=c2/n(-c3ccccc3)nc3n2CCN3C2=NCCN2)cc1`, the growth is 92.2% in assay [1]; -6.96% (active) in assay [2]; 105% in assay [3]; 97% in assay [4]; 94.6% in assay [5]; 48.6% in assay [6]. The growth in assay [7] was 102%; in assay [8], 109%.
Take `Cn1c(=O)c(C#N)c(-c2ccco2)n2c(S(=O)(=O)Cc3ccccc3)nnc12`: the growth in assay [1] is 90.6%; in assay [2], 73.7%; in assay [3], 83%; in assay [4], 99.5%; in assay [5], 74.9%; in assay [6], 75.8%. The growth is 102% in assay [7] and 93.7% in assay [8].
Consider `O=C(N=c1n(-c2ccccc2)nc2n1CCN2C1=NCCN1C(=O)c1ccc(Cl)cc1)c1ccc(Cl)cc1`, for which the growth in assay [1] was 50.1%; in assay [2], 59.6%; in assay [3] it was 70.5%; in assay [4], 68.3%; in assay [5], 46%; in assay [6], 39.1%. Further, the values for the growth in assay [7] and in assay [8] were 85.8% and 60.7%, respectively.
Turning to `CCOc1ccc(S(=O)(=O)Nc2ccc3c(c2)N(S(=O)(=O)CC)CCC3)cc1`, the growth in assay [1] was 68.1%; in assay [2] it was 95.2%; in assay [3], 78.8%; in assay [4], 68.3%; in assay [5] it was 44.9%; in assay [6] it was 90.8%. The growth in assay [7] is 78.2%; in assay [8] it was 77%.
On to `COc1ccc(/C=C/C(=C/c2c(O)[nH]c3cc(Br)ccc23)N=O)cc1`, for which the growth in assay [1] is 103%; in assay [2], 106%; in assay [3], 108%; in assay [4], 113%; in assay [5] it was 104%; in assay [6] it was 99.7%. For the same molecule, the growth was 121% in assay [7] and 97.1% in assay [8].
For `O=C1/C(=C/c2ccc(OCc3ccccc3)cc2)Oc2cc(OCCN3CCCCC3)ccc21`, the growth in assay [1] was 63.4%; in assay [2], 85.3%; in assay [3], 54.7%; in assay [4], 71.1%; in assay [5], 65.2%; in assay [6], 52.3%. Also, the results for the growth in assay [7] and in assay [8] were 90.5% and 82.3%, respectively.
`CC1(C)CC(=O)c2c(ccc(C(=O)C[C@@H](N)CO)c2N)O1`: the growth in assay [1] was 29.5%; in assay [2], -4.27% (active); in assay [3], 39.5%; in assay [4], 7.17% (active); in assay [5], 8.5% (active); in assay [6], 8.56% (active). For the same molecule, the growth is -20.4% (active) in assay [7] and 11% in assay [8].
On to `Nc1ccc(Cl)c([N+](=O)[O-])c1`, for which the growth in assay [1] is 91.9%; in assay [2] it was 95.1%; in assay [3], 95.1%; in assay [4], 104%; in assay [5] it was 101%; in assay [6], 97.7%. Moreover, the results for the growth in assay [7] and in assay [8] were 94.4% and 96.1%, respectively.
For the molecule `CC(=O)OC[C@]12CC[C@@H](C(=O)CBr)[C@@H]1[C@H]1CC[C@@H]3[C@@]4(C)CCCNC(C)(C)[C@@H]4CC[C@@]3(C)[C@]1(C)CC2`, the growth is -69.9% [100 µM] (active) in assay [1]; -62% [100 µM] (active) in assay [2]; -87.9% [100 µM] (active) in assay [3]; -58% [100 µM] (active) in assay [4]; -54.3% [100 µM] (active) in assay [5]; -71.2% [100 µM] (active) in assay [6]. In addition, the growth was -83.3% [100 µM] (active) in assay [7] and -78.2% [100 µM] (active) in assay [8].
On to `Nc1cccc2c1C(=O)c1cccc(NC(=O)c3ccccc3)c1C2=O`, for which the growth in assay [1] is 45.6%; in assay [2] it was 24.9%; in assay [3], -56.4% (active); in assay [4], 7.88% (active); in assay [5] it was 13.7%; in assay [6], 19.9%. The figures for the growth in assay [7] and in assay [8] were -10.5% (active) and 32.5%, respectively.
Consider `CC1=CC[C@@H]2C(C)(C)[C@@H](O)CC[C@@]2(C)[C@@H]1COc1ccc2ccc(=O)oc2c1`, for which the growth in assay [1] was -10.1% (active); in assay [2], 18%; in assay [3] it was 77.6%; in assay [4], 79.2%; in assay [5] it was 77.8%; in assay [6], 44.6%. The growth is 88% in assay [7] and 40.4% in assay [8].
Consider `COc1ccc(C2CC(c3ccc4ccccc4c3)=NN2c2nc(O)c(C3=c4cc(OC)ccc4=NC3=O)s2)cc1` (stereo unspecified), for which the growth is -72.7% (active) in assay [1]; -19.8% (active) in assay [2]; -59.5% (active) in assay [3]; -42% (active) in assay [4]; -29.4% (active) in assay [5]; -64.5% (active) in assay [6]. For the same molecule, the results for the growth in assay [7] and in assay [8] were -70.4% (active) and -70.3% (active), respectively.
For `CN(C)c1ccc(-c2ccc(-c3ccc(C(=N)N)cc3)s2)cc1`, the growth was -50.8% (active) in assay [1]; 96.2% in assay [2]; -77.6% (active) in assay [3]; -54.9% (active) in assay [4]; -55.3% (active) in assay [5]; -45.3% (active) in assay [6]. Besides, the growth in assay [7] was -74.2% (active); in assay [8] it was -73% (active).
`Nc1cc(N)c(N=Nc2ccc(S(=O)(=O)O)cc2)cc1N=Nc1ccc(-c2ccc(N=Nc3ccc(O)c(C(=O)O)c3)cc2)cc1`: the growth was 90.1% in assay [1]; 113% in assay [2]; 100% in assay [3]; 105% in assay [4]; 95.5% in assay [5]; 102% in assay [6]. The growth in assay [7] is 104%; in assay [8], 101%.
On to `C[C@H]1[C@H](C)CC[C@]2(COC(=O)CCC(=O)O)CC[C@]3(C)C(=CC[C@@H]4[C@@]5(C)CCCNC(C)(C)[C@@H]5CC[C@]43C)[C@H]12`, for which the growth is 36.7% [100 µM] in assay [1]; 64% [100 µM] in assay [2]; 79.6% [100 µM] in assay [3]; 87.7% [100 µM] in assay [4]; 54.9% [100 µM] in assay [5]; 40.5% [100 µM] in assay [6]. Further, the growth was 71.9% [100 µM] in assay [7] and 78% [100 µM] in assay [8].
As to `Ic1ccc2[nH]cc(SSc3c[nH]c4ccc(I)cc34)c2c1`, the growth in assay [1] is 26.7%; in assay [2], 31.5%; in assay [3], 24.3%; in assay [4], 39.4%; in assay [5], -29.4% (active); in assay [6] it was 10.1%. Besides, the figures for the growth in assay [7] and in assay [8] were 4.84% (active) and 6.3% (active), respectively.
For the molecule `CCn1cc(-c2[nH]c(=S)ncc2-c2ccc(Cl)cc2)c(-c2ccc(Br)cc2)n1`, the growth in assay [1] is 59.3%; in assay [2] it was 91.2%; in assay [3] it was 85%; in assay [4] it was 103%; in assay [5], 84.8%; in assay [6], 72.6%. In addition, the growth is 99.5% in assay [7] and 94% in assay [8].
In the case of `C[n+]1cccc(NC(=O)c2ccc3ccc4ccc(C(=O)Nc5ccc[n+](C)c5)nc4c3n2)c1`, the growth was 12% in assay [1]; 90.4% in assay [2]; 67.8% in assay [3]; 56% in assay [4]; 54% in assay [5]; 43.1% in assay [6]. In addition, the growth was 42% in assay [7] and 42.2% in assay [8].
As to `COc1ccc(-c2ccc(NNC(=O)c3ccc(F)cc3)nn2)cc1OC`, the growth in assay [1] was 20%; in assay [2], 58.4%; in assay [3], 83.2%; in assay [4] it was 75.1%; in assay [5], 51.1%; in assay [6], 66.2%. The growth in assay [7] is 90.5%; in assay [8], 92.3%.
As to `O=C1Nc2ccccc2/C1=C/C(=O)c1ccc(N2CCCC2)cc1`, the growth in assay [1] was 40.5%; in assay [2] it was 107%; in assay [3] it was -51.9% (active); in assay [4] it was 5.46% (active); in assay [5], 17.8%; in assay [6], 103%. In addition, the growth is 77.9% in assay [7] and 15.1% in assay [8].
Regarding `Nc1cc(C(=O)O)[nH]c(=S)n1`, the growth in assay [1] was 105%; in assay [2], 69.1%; in assay [3], 98%; in assay [4], 101%; in assay [5], 96.2%; in assay [6] it was 100%. Moreover, the growth was 95.3% in assay [7] and 98.9% in assay [8].
For `Cn1cc(-c2nnc(-c3cn(C)c4ncc(Br)cc34)s2)c2cc(Br)ccc21`, the growth is 67.6% in assay [1]; 96.2% in assay [2]; 92.1% in assay [3]; 96.4% in assay [4]; 74.1% in assay [5]; 96.4% in assay [6]. Besides, the growth in assay [7] is 103%; in assay [8], 94.6%.
Turning to `COc1cc(/C=C/C(=O)/C=C/c2ccc(-n3ccnc3)cc2)ccc1O`, the growth is 58% in assay [1]; 102% in assay [2]; -9.19% (active) in assay [3]; 8.7% (active) in assay [4]; 6.22% (active) in assay [5]; 97.5% in assay [6]. In addition, the growth was 42.7% in assay [7] and -42.4% (active) in assay [8].
Take `COc1ccc(/C=C/C=C\C(=O)c2ccc(-n3ccnc3)cc2)cc1`: the growth in assay [1] is 58.1%; in assay [2], 50%; in assay [3] it was 92.8%; in assay [4] it was 98.4%; in assay [5], 79.5%; in assay [6], -76.2% (active). Also, the growth in assay [7] is 99.9%; in assay [8], 92.8%.
As to `Fc1cc2[nH]ncc2c2c3c(c(-c4cn[nH]c4)nc12)CCCC3`, the growth is -19.3% (active) in assay [1]; -17.3% (active) in assay [2]; 5.22% (active) in assay [3]; 5.91% (active) in assay [4]; 3.02% (active) in assay [5]; 5.6% (active) in assay [6]. In addition, the growth in assay [7] is 16.5%; in assay [8], 5.18% (active).
For `CC1(C)CC[C@]2(C(=O)OC(=O)[C@]34CCC(C)(C)C[C@@H]3C3=CC[C@@H]5[C@@]6(C)CCC(=O)C(C)(C)[C@@H]6CC[C@@]5(C)[C@]3(C)CC4)CC[C@]3(C)C(=CC[C@@H]4[C@@]5(C)CCC(=O)C(C)(C)[C@@H]5CC[C@]43C)[C@H]2C1`, the growth in assay [1] is 48.1% [100 µM]; in assay [2], 75.3% [100 µM]; in assay [3], 63.2% [100 µM]; in assay [4] it was 70% [100 µM]; in assay [5] it was 51.8% [100 µM]; in assay [6], 41% [100 µM]. For the same molecule, the growth in assay [7] is 98.2% [100 µM]; in assay [8], 67.2% [100 µM].
Consider `C=C(C)[C@@H]1CC[C@]2(C)[C@H](CC[C@@H]3[C@@H]([C@@](C)(O)CCC=C(C)C)CC[C@]32C)[C@@]1(C)CCC(=O)O`, for which the growth in assay [1] was 17% [100 µM]; in assay [2], -22% [100 µM] (active); in assay [3] it was -36.7% [100 µM] (active); in assay [4], 0.938% [100 µM] (active); in assay [5], 7.92% [100 µM] (active); in assay [6] it was -39.4% [100 µM] (active). For the same molecule, the growth in assay [7] was -37.4% [100 µM] (active); in assay [8], -55.2% [100 µM] (active).

For the origin of these results see PubChem BioAssay (NCI).
